High-throughput results as filed in PubChem BioAssay.
Shown are actives, neighbours in structure and some others; about 0.62% of the full set was active somewhere.
BCR signal inh = blocks chronic active B-cell receptor signaling; AID 493014; Potency, µM (titrated, usually from 46.1 µM), without a hit: at the highest dose activity change, negative = inhibition, actives largely listed as inhibitors; ABC-DLBCL IkBa-CBG/CBR reporter, luminescence ratio, 4 h; 340,000 tested, 0.05% active; active means well fitted inhibition curve with a large enough effect in the signal ratio, with a control signal flat, not every such curve was filed as active; inconclusive means small, poorly fitted or top-dose-only effect, or effect the other way, or a change in a side signal; the % refers to the signal ratio;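 further: plate controls were basal doxycycline-induced cells for no effect and cells given 10 µM MG132 for full effect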
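Compounds up to 46 uM were incubated four hours with TMD8 cells whose green CBG68 luciferase is fused to IkappaBalpha; red CBR luminescence normalised the signal, and concentration-effect curves were fitted to fusion, red and ratio data.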
gsp ag = agonists of gsp mutant (McCune-Albright syndrome). Potency, µM (doses to about 76.9 µM), inactives show top-dose activation (cAMP increase), usual class: activators. AID 624287. gsp mutant cells, cAMP HTRF, 30 min. 340,000 tested, 0.13% active; active means well fitted activation curve with a large enough effect; inconclusive means small, poorly fitted or top-dose-only effect, or another doubt; inactive means no such curve, though single readings can be large or run the other way; cell line not stated here;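 further: phosphodiesterase inhibitor Ro 20-1724 added with compounds to block cAMP breakdown; nearly all actives have a fitted effect of over 60% in size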
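Cells stably selected in G418 were plated at 2000/well, grown 16-24 hr, then given compounds in DMSO with the PDE inhibitor […] (300 uM solution added) for 30 min at 37C; cAMP was read by HTRF.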
gsp antagonist = antagonizes gsp, the McCune-Albright syndrome mutation; gsp-mutant cells, cAMP HTRF, 30 min; Potency, µM (titrated, usually from 76.9 µM), for inactives: at the top dose activity change, negative = inhibition, actives largely listed as inhibitors; 340,000 tested, 0.4% active; calls by dose curve; cell line not stated here;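 further: intracellular cAMP measured with PDE inhibitor Ro 20-1724 present during compound exposure; on the % scale 0 is the no-effect control and ±100 the full control effect; nearly all actives have a fitted effect of over 65% in size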
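HTRF cAMP read-out (cAMP-d2 plus anti-cAMP antibody-K in lysis buffer, 30 min RT). Before lysis, cells are exposed to compounds with […] for 30 min at 37C in DPBS containing Ca/Mg, BSA and Tween 20.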
ASM inhibitor = inhibitors of human secretory acid sphingomyelinase | placental ASM, HMU-PC fluorogenic substrate, 60 min | Potency, µM (doses to about 57.5 µM), for the others: at the top dose activity change, negative = inhibition, most hits filed as inhibitors | 340,000 tested, 0.006% active; active means well fitted inhibition curve with a large enough effect; inconclusive means small, poorly fitted or top-dose-only effect; inactive means no such curve, though single readings can be large or run the other way
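Steps: dispense placental human ASM, pin compound, wait 10 min at room temperature, add HMU-PC0 substrate at 9 uM final, incubate 60 min at 37 °C, add stop solution raising pH to 10, read fluorescence.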
MBNL1 CUG block = MBNL1-poly(CUG) RNA binding inhibition; Q9NR56; 280,000 tested, 0.036% active; TR-FRET MBNL1-His/biotin-(CUG)12 binding, 665/545 ratio; Potency, µM (titrated, usually from 57.5 µM), inactives show at the top dose activity change, negative = inhibition, most hits filed as inhibitors; active means well fitted inhibition curve with a large enough effect in the signal ratio, with a control signal flat, not every such curve was filed as active; inconclusive means small, poorly fitted or top-dose-only effect, or effect the other way, or a change in a side signal; inactive means no such curve, though single readings can be large or run the other way; the % refers to the signal ratio; further: on the % scale 0 is the no-effect control and ±100 the full control effect
Target sequence (Q9NR56 whole entry, looked up): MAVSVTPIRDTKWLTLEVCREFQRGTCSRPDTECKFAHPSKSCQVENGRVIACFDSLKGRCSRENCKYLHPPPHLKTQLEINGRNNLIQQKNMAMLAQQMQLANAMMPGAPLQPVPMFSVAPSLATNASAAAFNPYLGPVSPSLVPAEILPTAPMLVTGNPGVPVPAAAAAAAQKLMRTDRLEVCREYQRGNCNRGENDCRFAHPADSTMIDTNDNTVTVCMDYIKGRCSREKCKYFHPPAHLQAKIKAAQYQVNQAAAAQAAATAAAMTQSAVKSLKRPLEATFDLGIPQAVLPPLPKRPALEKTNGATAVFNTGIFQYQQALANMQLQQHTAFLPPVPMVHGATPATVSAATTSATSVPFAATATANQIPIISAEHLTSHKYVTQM
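Compounds (final 92 nM to 58 uM) are added to His-tagged MBNL1 and biotin-(CUG)12, then terbium anti-His antibody and streptavidin-XL665 (5 nM final). After 60 min at room temperature, the 665/545 nm ratio is read.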
Starred values were filed as active, the others as inactive; [ ] = remark or other dose. Potency means the concentration at half of the fitted maximal effect.

Results for O=C(Nc1ccc(Cl)c(Cl)c1)c1cccc(S(=O)(=O)NCc2cccnc2)c1 ?
BCR signal inh: inconclusive; gsp ag: 7.5%[15.4 µM]; gsp antagonist: 28.2µM*; ASM inhibitor: -22.7%; MBNL1 CUG block: -1.5%

How did Cc1ccc(C)c(OCC(O)CN2CCC(Cc3ccccc3)CC2)c1 (stereo not given) do in these assays?
BCR signal inh: -18.6%; gsp ag: 4.8%; gsp antagonist: 6.7%; ASM inhibitor: 0.9%; MBNL1 CUG block: 4.0%

How did CCC1(C)Cc2c(sc3c2c2ncnn2c2nnc(SCC(=O)NCc4ccco4)n32)CO1 (stereo not given) do in these assays?
BCR signal inh: -0.6%; gsp ag: 2.82µM*; gsp antagonist: -0.9%[15.4 µM]; ASM inhibitor: -9.5%; MBNL1 CUG block: -10.3%

How did O=C(CSc1ccc2nnc(-c3ccncc3)n2n1)Nc1ccc2c(c1)OCO2 do in these assays?
BCR signal inh: -15.6%; gsp ag: 15.8µM*; gsp antagonist: 0.3%; ASM inhibitor: 2.8%; MBNL1 CUG block: -19.5%

What do the screens show for `Nc1ccc2nc(SCc3ccc([N+](=O)[O-])cc3)sc2c1`?
BCR signal inh: -2.3%; gsp ag: 4.8%; gsp antagonist: 9.4%; ASM inhibitor: -7.1%; MBNL1 CUG block: inconclusive

Results for COc1ccc(-n2c(C)cc(C(=O)COC(=O)c3ccc(O)cc3O)c2C)cc1 ?
BCR signal inh: inconclusive; gsp ag: 3.7%; gsp antagonist: 31.6µM*; ASM inhibitor: -11.9%

What do the screens show for `COC(=O)c1c(C)[nH]c(C(=O)C(C)OC(=O)C2CC(=O)N(CCc3ccccc3)C2)c1C` (stereo not given)?
BCR signal inh: 0.5%; gsp ag: -39.5%; gsp antagonist: 3.0%; ASM inhibitor: -1.9%

Results for CCc1nc2cccnc2n1-c1ccc(CC(=O)NCCOC)cc1 ?
BCR signal inh: inconclusive; gsp ag: inconclusive; gsp antagonist: 2.9%; ASM inhibitor: 30.7%; MBNL1 CUG block: 0.0%

Results for C/C(CC(=O)Nc1ccc(Cl)cc1C(F)(F)F)=N\NC(N)=S ?
BCR signal inh: 11.2µM*; gsp ag: -3.1%[15.4 µM]; gsp antagonist: 13.7%; ASM inhibitor: 4.0%; MBNL1 CUG block: -7.1%

What do the screens show for `CCC1=C([N+](=O)[O-])C(c2ccc3c(c2)OCO3)NC(=O)N1` (stereo not given)?
BCR signal inh: 1.8%; gsp ag: 1.8%[15.4 µM]; gsp antagonist: -8.6%; ASM inhibitor: -1.0%; MBNL1 CUG block: inconclusive

How did O=C(C1=C(O)C(=O)N(CCN2CCOCC2)C1c1cccc(F)c1)c1cc2ccccc2o1 (stereo not given) do in these assays?
BCR signal inh: 9.4%; gsp ag: 7.08µM*; gsp antagonist: 6.2%; ASM inhibitor: -4.4%; MBNL1 CUG block: 168.3%

What do the screens show for `COC(=O)c1cc(CSc2nc3ccccc3c(=O)n2C)oc1C`?
BCR signal inh: 2.1%; gsp ag: -15.8%; gsp antagonist: 35.5µM*; ASM inhibitor: -7.5%; MBNL1 CUG block: 1.0%

Results for CCc1c(C)nc(N2CCN(c3ccc(OC)cc3)CC2)[nH]c1=O ?
BCR signal inh: 7.6%; gsp ag: -1.7%; gsp antagonist: -5.7%; ASM inhibitor: 9.1%; MBNL1 CUG block: 9.6%

What do the screens show for `Cc1ccccc1CC(=O)N1CCCC(CNC(=O)c2ccc(F)cc2)C1` (stereo not given)?
BCR signal inh: 1.1%; gsp ag: -21.4%; gsp antagonist: -0.9%; ASM inhibitor: 6.7%; MBNL1 CUG block: -0.7%

Results for C/C(CC(=O)Nc1ccc(Cl)cc1Cl)=N\NC(N)=S ?
BCR signal inh: -0.6%; gsp ag: inconclusive; gsp antagonist: -4.9%; ASM inhibitor: 9.6%; MBNL1 CUG block: -10.1%

Results for CN(CC(=O)Nc1ccc(Cl)cc1F)C1=NS(=O)(=O)c2ccccc21 ?
BCR signal inh: -10.7%; gsp ag: -5.6%[15.4 µM]; gsp antagonist: 5.6%; ASM inhibitor: 2.3%

How did COc1ccc(NC(=O)CSc2nnc(Cc3cccs3)n2-c2ccc(C)cc2)cc1 do in these assays?
BCR signal inh: -2.8%; gsp ag: -46.4%; gsp antagonist: 31.6µM*; ASM inhibitor: -8.6%; MBNL1 CUG block: 0.0%

What do the screens show for `O=C(O)c1ccc(-n2ncc(Cl)c(Cl)c2=O)cc1`?
gsp ag: 10µM*

What do the screens show for `COCCN1C(=O)C(O)=C(C(=O)c2cccs2)C1c1ccccc1` (stereo not given)?
BCR signal inh: 2.3%; gsp ag: 3.55µM*; gsp antagonist: 7.6%; ASM inhibitor: 2.5%; MBNL1 CUG block: 11.9%

What do the screens show for `CN(C(=O)COC(=O)c1cc(=O)[nH]c2ccccc12)c1ccccc1`?
BCR signal inh: inconclusive; gsp ag: 10.9%[15.4 µM]; gsp antagonist: 5.2%; ASM inhibitor: 24.0%

What do the screens show for `CC1(C)Cc2c(sc3c2c2ncnn2c2nnc(SCC(=O)NCc4ccco4)n32)CO1`?
BCR signal inh: -2.0%; gsp ag: inconclusive; gsp antagonist: 5.1%; ASM inhibitor: -0.1%; MBNL1 CUG block: -10.1%

What do the screens show for `Cc1cc(SCC(=O)N/N=C/c2ccc(O)c(O)c2)nc2ccccc12`?
BCR signal inh: inconclusive; gsp ag: -27.7%; gsp antagonist: -24.1%; ASM inhibitor: -2.8%; MBNL1 CUG block: 17.5%

Results for Cc1ccc(NC(=O)c2ccc(F)c(S(=O)(=O)N3CCOCC3)c2)cc1F ?
BCR signal inh: 8.8%; gsp ag: -46.0%; gsp antagonist: 35.5µM*; ASM inhibitor: -7.0%; MBNL1 CUG block: -5.6%

Results for CCCCNc1c(-c2ccc(OC)c(SC(C)CC)c2)nc2cnccn12 (stereo not given) ?
gsp antagonist: 4.1%; ASM inhibitor: inactive

What do the screens show for `Cc1cc(SCC(=O)N/N=C/c2ccc(O)cc2O)nc2ccccc12`?
BCR signal inh: inconclusive; gsp ag: inconclusive; gsp antagonist: 35.5µM*; ASM inhibitor: -15.4%; MBNL1 CUG block: 11.5%

What do the screens show for `CC1CC(=O)N(CC(=O)NC2CCCCC2)c2ccccc2S1` (stereo not given)?
BCR signal inh: -4.9%; gsp ag: 8.9%; gsp antagonist: 9.3%; ASM inhibitor: 0.7%; MBNL1 CUG block: 4.5%

How did CCc1cc2c(=O)c(-c3ccc4c(c3)OCCO4)c(C)oc2cc1OS(C)(=O)=O do in these assays?
BCR signal inh: inconclusive; gsp ag: -19.5%; gsp antagonist: 50.1µM*; ASM inhibitor: -6.8%; MBNL1 CUG block: -8.6%

How did COC(=O)c1cc(NC(=O)COC(=O)C2CCC2)cc(C(=O)OC)c1 do in these assays?
BCR signal inh: inconclusive; gsp ag: -9.9%; gsp antagonist: 5.1%; ASM inhibitor: -2.1%

Results for Cc1ccc(S(=O)(=O)N2C[C@H]3C(=O)C[C@@H](c4ccc(Cl)cc4)N(S(=O)(=O)c4ccccc4C)[C@H]3C[C@H]2c2ccccc2)cc1 ?
gsp ag: -13.2%

Results for COc1ccc(CN(C)CC(=O)Nc2ccccc2C(=O)NC2CC2)cc1 ?
BCR signal inh: -17.2%; gsp ag: 4.3%; gsp antagonist: 26.6%; ASM inhibitor: 5.3%

Results for COc1ccc(CCNC(=O)c2ccc3c(c2)N(Cc2ccc(F)cc2)CCS3)c(OC)c1 ?
BCR signal inh: -1.5%; gsp ag: 7.08µM*; gsp antagonist: -15.3%; ASM inhibitor: 250.9%; MBNL1 CUG block: 48.0%

How did CC1CCN(C(=O)C2CCCCN2S(=O)(=O)c2cccc([N+](=O)[O-])c2)CC1 (stereo not given) do in these assays?
BCR signal inh: 1.4%; gsp ag: -50.3%; gsp antagonist: 50.1µM*; ASM inhibitor: -2.6%; MBNL1 CUG block: inconclusive
